# Results reported in the supplement of paper PMC4466140.
# Molecular target: ScBbc1
# Assay: SPOT peptide array binding signal intensity (averaged, normalized) (arbitrary units (background-subtracted, floor 0; scale differs between SH3 domains)); higher = stronger binding of the SH3 domain to the peptide
# How it was run: (§1)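 Binding signal refers to normalized, background-subtracted spot intensity averaged over replicates, expressed in arbitrary units that differ between domains. GST-fused SH3 domains from four yeast species were incubated at 10 μg/ml overnight at 4°C on cellulose membranes of synthetic 15-mer peptides with cysteines replaced by serines. Bound protein was detected with anti-GST antibody, an HRP anti-mouse secondary and luminol, and quantified with Genespotter.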
row,Binder,SPOT peptide array binding signal intensity
1,EQEEIAPSLPSRNSI,≤ 0

# Molecular target: ScBem1-D1
# Assay: as above
# How it was run: as §1
row,Binder,SPOT peptide array binding signal intensity
1,EQEEIAPSLPSRNSI,≤ 0

# Molecular target: ScBzz1-D1
# Assay: as above
# How it was run: as §1
row,Binder,SPOT peptide array binding signal intensity
1,EQEEIAPSLPSRNSI,7

# Molecular target: ScBzz1-D2
# Assay: as above
# How it was run: as §1
row,Binder,SPOT peptide array binding signal intensity
1,EQEEIAPSLPSRNSI,1

# Molecular target: ScCyk3
# Assay: as above
# How it was run: as §1
row,Binder,SPOT peptide array binding signal intensity
1,EQEEIAPSLPSRNSI,1

# Molecular target: ScFus1
# Assay: as above
# How it was run: as §1
row,Binder,SPOT peptide array binding signal intensity
1,EQEEIAPSLPSRNSI,1

# Molecular target: ScHof1
# Assay: as above
# How it was run: as §1
row,Binder,SPOT peptide array binding signal intensity
1,EQEEIAPSLPSRNSI,1.5

# Molecular target: ScHse1
# Assay: as above
# How it was run: as §1
row,Binder,SPOT peptide array binding signal intensity
1,EQEEIAPSLPSRNSI,7

# Molecular target: ScLsb1
# Assay: as above
# How it was run: as §1
row,Binder,SPOT peptide array binding signal intensity
1,EQEEIAPSLPSRNSI,127

# Molecular target: ScLsb2
# Assay: as above
# How it was run: as §1
row,Binder,SPOT peptide array binding signal intensity
1,EQEEIAPSLPSRNSI,8

# Molecular target: ScLsb3
# Assay: as above
# How it was run: as §1
row,Binder,SPOT peptide array binding signal intensity
1,EQEEIAPSLPSRNSI,4150

# Molecular target: ScLsb4
# Assay: as above
# How it was run: as §1
row,Binder,SPOT peptide array binding signal intensity
1,EQEEIAPSLPSRNSI,2440

# Molecular target: ScMyo3
# Assay: as above
# How it was run: as §1
row,Binder,SPOT peptide array binding signal intensity
1,EQEEIAPSLPSRNSI,≤ 0

# Molecular target: ScMyo5
# Assay: as above
# How it was run: as §1
row,Binder,SPOT peptide array binding signal intensity
1,EQEEIAPSLPSRNSI,≤ 0

# Molecular target: ScNbp2
# Assay: as above
# How it was run: as §1
row,Binder,SPOT peptide array binding signal intensity
1,EQEEIAPSLPSRNSI,2.5

# Molecular target: ScPex13
# Assay: as above
# How it was run: as §1
row,Binder,SPOT peptide array binding signal intensity
1,EQEEIAPSLPSRNSI,646

# Molecular target: ScRvs167
# Assay: as above
# How it was run: as §1
row,Binder,SPOT peptide array binding signal intensity
1,EQEEIAPSLPSRNSI,244

# Molecular target: ScSho1
# Assay: as above
# How it was run: as §1
row,Binder,SPOT peptide array binding signal intensity
1,EQEEIAPSLPSRNSI,≤ 0

# Molecular target: ScSla1-D1-D2
# Assay: as above
# How it was run: as §1
row,Binder,SPOT peptide array binding signal intensity
1,EQEEIAPSLPSRNSI,1

# Molecular target: ScSla1-D3
# Assay: as above
# How it was run: as §1
row,Binder,SPOT peptide array binding signal intensity
1,EQEEIAPSLPSRNSI,1

# Molecular target: SpAbp1-D1
# Assay: as above
# How it was run: as §1
row,Binder,SPOT peptide array binding signal intensity
1,EQEEIAPSLPSRNSI,1

# Molecular target: SpBbc1
# Assay: as above
# How it was run: as §1
row,Binder,SPOT peptide array binding signal intensity
1,EQEEIAPSLPSRNSI,2

# Molecular target: SpBzz1-D1
# Assay: as above
# How it was run: as §1
row,Binder,SPOT peptide array binding signal intensity
1,EQEEIAPSLPSRNSI,≤ 0

# Molecular target: SpBzz1-D2
# Assay: as above
# How it was run: as §1
row,Binder,SPOT peptide array binding signal intensity
1,EQEEIAPSLPSRNSI,1

# Molecular target: SpCyk3
# Assay: as above
# How it was run: as §1
row,Binder,SPOT peptide array binding signal intensity
1,EQEEIAPSLPSRNSI,≤ 0

# Molecular target: SpHof1
# Assay: as above
# How it was run: as §1
row,Binder,SPOT peptide array binding signal intensity
1,EQEEIAPSLPSRNSI,1

# Molecular target: SpHof1-2
# Assay: as above
# How it was run: as §1
row,Binder,SPOT peptide array binding signal intensity
1,EQEEIAPSLPSRNSI,≤ 0

# Molecular target: SpHof1-3
# Assay: as above
# How it was run: as §1
row,Binder,SPOT peptide array binding signal intensity
1,EQEEIAPSLPSRNSI,0.75

# Molecular target: SpHse1
# Assay: as above
# How it was run: as §1
row,Binder,SPOT peptide array binding signal intensity
1,EQEEIAPSLPSRNSI,≤ 0

# Molecular target: SpLsb1
# Assay: as above
# How it was run: as §1
row,Binder,SPOT peptide array binding signal intensity
1,EQEEIAPSLPSRNSI,13

# Molecular target: SpLsb4
# Assay: as above
# How it was run: as §1
row,Binder,SPOT peptide array binding signal intensity
1,EQEEIAPSLPSRNSI,4140

# Molecular target: SpMyo1
# Assay: as above
# How it was run: as §1
row,Binder,SPOT peptide array binding signal intensity
1,EQEEIAPSLPSRNSI,≤ 0

# Molecular target: SpNbp2
# Assay: as above
# How it was run: as §1
row,Binder,SPOT peptide array binding signal intensity
1,EQEEIAPSLPSRNSI,5.5

# Molecular target: SpPex13
# Assay: as above
# How it was run: as §1
row,Binder,SPOT peptide array binding signal intensity
1,EQEEIAPSLPSRNSI,≤ 0

# Molecular target: SpRvs167
# Assay: as above
# How it was run: as §1
row,Binder,SPOT peptide array binding signal intensity
1,EQEEIAPSLPSRNSI,450

# Molecular target: SpSla1-D1-D2
# Assay: as above
# How it was run: as §1
row,Binder,SPOT peptide array binding signal intensity
1,EQEEIAPSLPSRNSI,2

# Molecular target: SpSla1-D3
# Assay: as above
# How it was run: as §1
row,Binder,SPOT peptide array binding signal intensity
1,EQEEIAPSLPSRNSI,1
